The nature of assay [1]: NCI Yeast Anticancer Drug Screen. Data for the rad50 strain (AID 155).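 Further: 0% = growth of vehicle-only cultures of the same strain.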 The note with it: S. cerevisiae rad50 strain growth inhibition, active compounds read high; at 50.0 µM unless noted. The method in brief:
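Yeast carrying a defined DNA repair defect were exposed to test compounds, and growth was compared with vehicle-treated controls to give percent inhibition.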

Assay [2] in a line: NCI Yeast Anticancer Drug Screen. Data for the mec2-1 strain (AID 157). To be noted: S. cerevisiae mec2-1 strain, active compounds read high; at 50.0 µM unless noted. The method in brief:
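mec2-1 yeast strain, carrying an alteration in DNA damage repair or cell cycle control, was exposed to compounds; growth inhibition was measured relative to vehicle-treated controls.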

The nature of assay [3]: NCI Yeast Anticancer Drug Screen. Data for the sgs1 mgt1 strain (AID 161).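 Further: 0% = growth of cultures given vehicle only.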 To be noted: S. cerevisiae sgs1 mgt1 strain, active compounds read high; at 50.0 µM unless noted. The method in brief: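 Growth of a repair-deficient yeast mutant was monitored after compound treatment and expressed as inhibition relative to vehicle-treated cultures.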
The nature of assay [4]: NCI Yeast Anticancer Drug Screen. Data for the cln2 rad14 strain (AID 165).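 Further: 0% = growth equal to vehicle treated cultures.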 The note with it: S. cerevisiae cln2 rad14 strain, active compounds read high; at 50.0 µM unless noted. The method in brief:
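Yeast carrying cln2 and rad14 alterations (cell cycle control and DNA damage repair) were exposed to compounds. Growth inhibition was measured against vehicle-treated controls.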

Assay [5] is described as follows: NCI Yeast Anticancer Drug Screen. Data for the bub3 strain (AID 167). The note with it: S. cerevisiae bub3 mutant strain, active compounds read high; at 50.0 µM unless noted. The method, boiled down: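 Compounds were applied to a genetically altered yeast strain carrying a cell-cycle control defect. Growth inhibition was scored against vehicle-treated controls.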
A short description of assay [6]: NCI Yeast Anticancer Drug Screen. Data for the mlh1 rad18 strain (AID 175). The note with it: S. cerevisiae mlh1 rad18 strain growth inhibition, active compounds read high; at 50.0 µM unless noted. The method, boiled down:
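Growth inhibition of the yeast strain was measured after compound exposure and expressed relative to vehicle-treated controls. The strain carries defined defects in DNA damage repair.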

Compounds without any hit were thinned out: in the full panel of roughly 79,000, 15% have a hit. A number with no mark means an inactive call. The source made the active and inactive calls. No stated cut-off is given here; in the data, active means growth inhibition above about 70%; inactive means the rest.

For the molecule `CC(=O)CC(=O)Nc1ccc2ccccc2c1`, the growth inhibition is -1.9% in assay [1]; -12% in assay [2]; -8.3% in assay [3]; -36.4% in assay [4]; -37.9% in assay [5]; -14.6% in assay [6].
With `C=C(C)C(=O)O[C@H]1[C@H]2[C@H](OC(=O)[C@H]2C)[C@H](O)[C@@H](C)[C@@H]2C=CC(=O)[C@]21C`, the growth inhibition in assay [1] was 31.3%; in assay [2] it was 30.5%; in assay [3] it was 69.8%; in assay [4], 47.2%; in assay [5], 57.4%; in assay [6], -31.1%.
As to `C=CCc1cc2c(C)cc(=O)oc2c(C)c1OC(C)=O`, the growth inhibition is -4.1% in assay [1]; -23.8% in assay [2]; -1.1% in assay [3]; 13.1% in assay [4]; -25.9% in assay [5]; -2.45% in assay [6].
Take `CSc1ccc(NC(=O)Nc2cc(C)ccc2N=Nc2ccc(C)cc2)cc1`: the growth inhibition in assay [1] was -1.5%; in assay [2], -2.35%; in assay [3], -4.95%; in assay [4], -9.3%; in assay [5], -4.75%; in assay [6], 17.5%.
Take `Cc1ccccc1C(=O)NCC(=O)O`: the growth inhibition is 10.8% in assay [1]; -28.1% in assay [2]; 8.2% in assay [3]; 3.65% in assay [4]; -4.1% in assay [5]; 12.3% in assay [6].
For `O=c1[nH]c2ccc(O)cc2o1`, the growth inhibition in assay [1] is 33.2%; in assay [2] it was 17.8%; in assay [3] it was 27.6%; in assay [4] it was -10.1%; in assay [5] it was 12.9%; in assay [6], 22.2%.
In the case of `CCCCCC(=O)OC(c1ccc(Cl)cc1)c1ccc(Cl)cc1`, the growth inhibition was -5.2% in assay [1]; -26.2% in assay [2]; 5.5% in assay [3]; 12.6% in assay [4]; 26.8% in assay [5]; 5.3% in assay [6].
Consider `CCOc1ccc(N=Nc2c(-c3ccccc3)nn(C(=O)CC(=O)Nc3ccccc3Cl)c2-c2ccccc2)cc1`, for which the growth inhibition in assay [1] is 20.6%; in assay [2], -8.2%; in assay [3] it was 34.6%; in assay [4], 3.5%; in assay [5], 31%; in assay [6], 18.7%.
As to `CCOC(=O)C1=C(O)C(=O)C=C(O)C1=N`, the growth inhibition is -12.2% in assay [1]; -2.6% in assay [2]; -11.6% in assay [3]; 4.5% in assay [4]; -18.4% in assay [5]; 9.65% in assay [6].
Turning to `Cc1nn(C(C)C(=O)N(C)C)c(Br)c1Br` (stereo unspecified), the growth inhibition in assay [1] is 2.05%; in assay [2] it was 4.7%; in assay [3] it was 0.75%; in assay [4], -30.4%; in assay [5], -25.7%; in assay [6] it was 3.15%.
As to `CCOC(=O)CNC(=O)C(CCC(=O)N(C)O)NC(=O)CCC(N)C(=O)O` (stereo unspecified), the growth inhibition is -20.1% in assay [1]; -5.5% in assay [2]; -0.8% in assay [3]; -0.05% in assay [4]; 4.25% in assay [5]; -35.5% in assay [6].
Turning to `CC12CCC([C@H](C(O)C3CCCCC3)C1=O)C2(C)C` (stereo partly specified), the growth inhibition was -2.7% in assay [1]; -16.6% in assay [2]; -12.8% in assay [3]; 16.6% in assay [4]; -5.7% in assay [5]; -5.1% in assay [6].
`CCCCC(C#N)C(=O)NC(N)=O` (stereo unspecified): the growth inhibition in assay [1] was -7%; in assay [2] it was 3.2%; in assay [3], -8.05%; in assay [4], 0.4%; in assay [5], 4.85%; in assay [6] it was -7.25%.
Turning to `CC(C(=O)O)N1C(=O)CNC1=O` (stereo unspecified), the growth inhibition was -1.85% in assay [1]; -4.05% in assay [2]; 1.15% in assay [3]; -37.6% in assay [4]; 1.25% in assay [5]; -12.8% in assay [6].
Turning to `Cn1c2ccccc2c2c3c(ccc21)C(=O)N(c1ccccc1)C3=O`, the growth inhibition in assay [1] is 11.7%; in assay [2], -4.7%; in assay [3] it was 12.9%; in assay [4], -3.5%; in assay [5], 12.4%; in assay [6] it was 2.95%.
For `CC(=O)c1c(Cl)nnc(-c2ccccc2)c1-c1ccccc1`, the growth inhibition in assay [1] is -9%; in assay [2] it was 0.05%; in assay [3], -9.2%; in assay [4], -21.9%; in assay [5] it was -11.7%; in assay [6] it was -12.3%.
With `CC(C)N(C(=S)S)C(C)C`, the growth inhibition in assay [1] is 9.5%; in assay [2], 4.95%; in assay [3], 16.6%; in assay [4], -0.65%; in assay [5], -26.4%; in assay [6], -19.2%.
On to `CC(=O)OCC1OC(n2c3c(c(-c4cccc5ccccc45)c(C#N)c2=S)CCCC3)C(OC(C)=O)C(OC(C)=O)C1OC(C)=O` (stereo unspecified), for which the growth inhibition in assay [1] was -1.25%; in assay [2], -5.3%; in assay [3] it was 14%; in assay [4], 6.15%; in assay [5] it was -5.8%; in assay [6], 12.7%.
Consider `COc1ccc(C2=Nc3ccccc3N=C(SC)C2)cc1`, for which the growth inhibition in assay [1] is 42.2%; in assay [2] it was -5.3%; in assay [3], 51.1%; in assay [4], 6.75%; in assay [5], 53.7%; in assay [6], 32.5%.
As to `CCN(CC)c1cc(C)c2cc(Cc3ccccc3)ccc2n1`, the growth inhibition is 35.2% in assay [1]; 32.8% in assay [2]; 23.9% in assay [3]; 31.8% in assay [4]; 65.1% in assay [5]; 14.5% in assay [6].
Consider `C/C(=C\c1ccc(N(C)C)cc1)c1ccncc1`, for which the growth inhibition is 63.3% in assay [1]; 38.9% in assay [2]; 68.5% in assay [3]; 34.8% in assay [4]; 86.7% (active) in assay [5]; 48.2% in assay [6].
